Screening results (PubChem)
This excerpt belongs to a sample that is enriched for hits.
ClpP mod = qHTS Assay for Activators of ClpP; ATP-dependent Clp protease proteolytic subunit (Bacillus subtilis (strain 168)), P80244; purified B. subtilis ClpP, FRET peptide cleavage, 20 min; Potency, µM (series often up to 57.5 µM), for the others: at the highest dose activity change, negative = active; hit rate 1.9% among 340,000; active = well fitted falling curve with a large enough effect; inconclusive = small, poorly fitted or top-dose-only effect; inactive = no such curve, though single readings can be large or run the other way; also: potency is read from the fitted curve at half-maximal effect; the source files actives as falling curves though it sought activators and does not explain the sign; nearly all actives have a fitted effect of over 65% in size
Target sequence (P80244 whole entry, looked up): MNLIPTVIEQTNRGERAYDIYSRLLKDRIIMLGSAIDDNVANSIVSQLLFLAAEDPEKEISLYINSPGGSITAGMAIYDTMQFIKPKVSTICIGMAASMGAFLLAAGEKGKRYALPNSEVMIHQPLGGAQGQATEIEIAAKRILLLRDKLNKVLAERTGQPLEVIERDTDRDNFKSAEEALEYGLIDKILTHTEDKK
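Buffer: 100 mM Tris/HCl pH8, 100 mM KCl, 0.05% low protease BSA, 2.5% glycerol, 0.01% Tween-20. ClpP 10 microg/mL final; 20 min RT; delta FRET normalized to ADEP and DMSO controls.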
CBFb RUNX1 block = inhibitors of human CBF-beta and RUNX1 interaction | Q01196+Q13951 | AlphaScreen CBFb-His/RUNX1-biotin binding, biochemical | Potency, µM (highest dose often 59.8 µM), without a hit: at the top dose activity, negative = inhibition, hits mostly inhibitors | 230,000 tested, under 10 active | AID 1477; also: % of control where 0% means no effect
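His-tagged CBF-beta and biotinylated RUNX1 (30 nM each) were premixed 20 min at room temperature, exposed to compound for 15 min, then given nickel-chelate and streptavidin AlphaScreen beads (50 ng each). After 90 min, AlphaScreen signal was read.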
N370S GC = inhibits or activates N370S mutant glucocerebrosidase; P04062; N370S GC spleen homogenate, 4MU-glucoside fluorescence; Potency, µM (doses to about 59.4 µM), without a hit: at the highest dose activity change, negative = inhibition, most hits filed as inhibitors; hit rate 0.092% among 330,000; AID 2101;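 also: potency is read from the fitted curve at half-maximal effect; 0% = full enzyme activity and -100% = no enzyme basal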
a7 integrin act = activators of alpha7 integrin expression for muscular dystrophy | AID 624291 | alpha7betagal myoblasts, beta-gal FDG fluorescence, 48 h | hit rate 0.064% among 350,000 | Potency, µM (series often up to 38.3 µM), inactives show at the top dose activation, usual class: activators;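 also: potency is read from the fitted curve at half-maximal effect; 100% = response of the positive control SU9516; nearly all actives have a fitted effect of over 60% in size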
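alpha7betagal+/- myoblasts (passage 13, 250/well) treated 48 h at 37C with compounds at 1:260 dilution of DMSO stock. Lysed, then beta-galactosidase activity read as FDG fluorescence (ex 480/em 540) after 30 min, with pre-read for autofluorescence.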
Apoferritin bind = candidate novel general anesthetic via apoferritin binding; P02791; apoferritin/1-aminoanthracene competitive binding, fluorescence; Potency, µM (doses to about 77.5 µM), for inactives: top-dose activity change, negative = displacement, most hits filed as inhibitors; hit rate 0.074% among 350,000; AID 485281; also: potency is read from the fitted curve at half-maximal effect; % is scaled to controls: 0 for no effect and ±100 for the full control effect; nearly all actives have a fitted effect of over 20% in size
Target sequence (P02791 2-175 limits assumed): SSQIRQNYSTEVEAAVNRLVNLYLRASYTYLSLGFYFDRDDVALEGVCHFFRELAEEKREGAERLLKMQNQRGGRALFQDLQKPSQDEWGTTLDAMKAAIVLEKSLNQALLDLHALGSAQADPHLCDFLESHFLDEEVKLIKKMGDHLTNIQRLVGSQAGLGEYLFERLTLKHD
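10 uM apoferritin + 50% sat. 1-AMA, PBS; cpd 10 min RT; Ex380/Em535 endpoint; normalized to free probe vs complex; 4-param Hill fit; propofol titration as pos. ctrl.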
Glioma ERSR ind = ER stress response induction in glioma; U87-MG GRP78 promoter luciferase reporter, 16 h; Potency, µM, for the others: top-dose activation, actives largely listed as activators; hit rate 0.02% among 420,000; AID 602332; also: potency is read from the fitted curve at half-maximal effect; series mostly up to about 76 µM; % of control where 0% means no effect; nearly all actives have a fitted effect of over 35% in size
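Stably transfected U87-MG human glioma cells carrying a GRP78-based luminescent sensor were seeded at 1000 cells/well, pin-dosed with compounds and incubated 16 h. Luciferase reagent was then added, and end-point luminescence was read after 10 min at room temperature.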
* = called active by the depositor; i = inactive; ? = inconclusive; · = no result shown; [ ] = remark or other dose. Unless noted, calls follow the shape of the dose curve; as a rule, active = well fitted curve in the direction sought with a large enough effect; inconclusive = small, poorly fitted or top-dose-only effect, or another doubt; inactive = no such curve, though single readings can be large; an effect the other way counts as inactive or inconclusive.

SMILES	ClpP mod	CBFb RUNX1 block	N370S GC	a7 integrin act	Apoferritin bind	Glioma ERSR ind
Cc1sc2ncnc(N3CCC(C(=O)NNC(=O)c4ccc(Cl)cc4)CC3)c2c1C	13µM*	·	-7%	-20%	·	-3%
COc1ccccc1NS(=O)(=O)c1cc(NC(=O)C(C)C)ccc1N1CCCCC1	-4%	-6%	?	-29%	-13%	-5%
Oc1ccc(-c2ccccc2)cc1CN1CCCCCC1	·	·	-11%	-11%	-11%	3%
CC1(C)CC(=O)C=C(Nc2ccc(C(=O)O)c(O)c2)C1	·	·	-1%	10µM*	82%	-6%
CN(C)c1cccc(C(=O)NCC2Cc3cccc(-c4cncnc4)c3O2)c1 (stereo not drawn)	·	·	·	·	·	1%
CCc1ccccc1Nc1ccc(C(=O)O)cc1N	28µM*	-10%	6%	35%	-8%	0%
N#Cc1nc(-c2cccc3ccccc23)oc1NCCN1CCOCC1	6.3µM*	16%	9%	-18%[7.66 µM]	53%	4%
Cc1ccc(F)cc1CNC(=O)c1sc2ncnc(NCC3CCCO3)c2c1C (stereo not drawn)	·	·	·	·	·	-2%
COc1ccc(S(=O)(=O)N2CCOC23CCN(S(=O)(=O)c2cccs2)CC3)cc1	1%	·	-27%	11%	·	-4%
COc1cc(Br)c(C[N+]2(CCOCCC3CCC4CC3C4(C)C)CCOCC2)cc1OC (stereo not drawn)	·	·	·	·	·	-6%
COc1ccc(C(=O)Cc2nnc(C)s2)cc1	20µM*	8%	-7%	-6%	-7%	-3%
Cc1cc(=O)oc2cc(OCC(=O)N3CCOCC3)ccc12	16µM*	-9%	3%	7%	2%	-5%
Cc1ccc(NC(=O)COc2coc(CN3CCN(Cc4ccccc4)CC3)cc2=O)cc1	28µM*	·	-22%	0%	·	-5%
COc1ccc(C(=O)CSc2nnc(C3CCCCC3)n2N)c(OC)c1	-1%	-14%	?	-13%	-22%	-5%
CNc1nc(N2CCCN(C)CC2)nc2cc(OC)c(OC)cc12	4%	·	·	·	·	·
COc1ccc(N2C(=O)c3ccccc3NC23CCCCC3)cc1	28µM*	2%	12%	0%	-9%	0%
Cn1c2ccccc2c2cnn(CC(=O)O)c(=O)c21	32µM*	5%	-23%	3%	-6%	-2%
CCCn1cnc2cc(NCc3ccc(OC)cc3OC)ccc21	?	·	·	·	-4%	-4%
Cc1c(C(=O)N2CCN(C)CC2)sc2ncnc(NCC3(c4ccccc4)CCOCC3)c12	·	·	·	·	·	-3%
COCCNC(=O)Cn1c(-c2cccs2)cc2cc(Cl)ccc21	28µM*	·	·	·	47%	1%
CC(=O)c1cccc(NC(=S)NC(=O)c2cccc(C)c2)c1	16µM*	-3%	6%	5%	-6%	4%
Cc1cccc2c(=O)n3c(cc12)-c1[nH]c2ccccc2c1CC3	14µM*	·	·	10%	·	-2%
Oc1ccc(Nc2nc(-c3ccc(O)cc3)cs2)cc1	-3%	·	16µM*	-46%	-11%	13%
CCCCCCn1c(=O)c(Cc2ccccc2)c(O)c2ccccc21	·	5%	?	28%	-4%	-5%
Cc1ccc(CN2CCN(/N=C/c3sccc3C)CC2)c(C)c1	28µM*	-8%	5%	-8%	-17%	-4%
SMILES	ClpP mod	CBFb RUNX1 block	N370S GC	a7 integrin act	Apoferritin bind	Glioma ERSR ind
CCOC(=O)/C(C(N)=NCCO)=C(/O)c1ccccc1	-3%	5%	4%	13µM*	-3%	-3%
O=C(C[n+]1ccc(-c2nnc3n2CCC3)cc1)c1ccc(Cl)cc1	32µM*	4%	-5%	-29%	5%	0%
OCCN1CCN(Cc2ccc3c(c2)CN(Cc2cc4ccccc4o2)CCO3)CC1	·	·	·	·	·	-4%
Cc1c(C(=O)NCCCN2CCOCC2)sc2nc(-c3ccc(F)cc3)cn12	0%	-3%	-8%	-6%	6%	-1%
CCN(CC)C(=O)Oc1ccc(Br)cc1C(=O)Nc1ccc(F)cc1F	32µM*	12%	4%	-19%	-12%	-4%
Cc1nc2ccc(C(=O)N3CCc4c(cnc(C)c4CNC(=O)/C=C/c4cccs4)C3)cc2nc1C	·	·	·	·	·	-3%
O=C(COCCOCCOCC(=O)Nc1c(I)cc(I)c(C(=O)O)c1I)Nc1c(I)cc(I)c(C(=O)O)c1I	·	·	·	·	·	-3%
CCN1CCc2c(C#N)c(N3CCCCC3)nc(NCc3ccccc3)c2C1	?	-8%	2%	-69%	63%	-15%
Cc1ccccc1Cn1ccc(NC(=O)c2nn(C)cc2[N+](=O)[O-])n1	28µM*	-7%	-1%	-47%	-8%	-11%
O=C(NCCO)c1cccc(-c2cnc3c(Nc4cccc(OC(F)(F)C(F)F)c4)nccn23)c1	-16%	·	·	·	·	-3%
Cc1cccc(N(CC(=O)NC2CC2)S(=O)(=O)c2ccc(Cl)cc2)c1	1%	·	-4%	-9%	-10%	-4%
COC(=O)c1ccc(-c2ccco2)n1Cc1ccccc1Cl	28µM*	-10%	12%	5%	5%	1%
CCOc1cc(-c2nc3ccccn3c2NCC2CCCO2)ccc1O (stereo not drawn)	?	7%	3%	0%	12%	1%
Cc1cc(C)c2c(NC(=O)CCl)nn(C)c2n1	4%	?	-3%	-57%	0%	40µM*
Cc1cc(OCC(=O)N(Cc2ccco2)C2CCS(=O)(=O)C2)cc(C)c1Cl (stereo not drawn)	28µM*	7%	-10%	-9%	-5%	-5%
COC(=O)c1sc2cnccc2c1N	14µM*	1%	26%	22%	i	-4%
O=C(NNC(=O)c1ccccc1Cl)c1cc2cc(OC(F)(F)F)ccc2[nH]1	16µM*	8%	3%	-13%	5%	-4%
CCCSc1nc(N)nc(-c2cccs2)c1C#N	25µM*	13%	12%	5%	-21%	4%
O=C(NCCc1nnc2n1CCN(CC1CC=CCC1)CC2)c1ccc(F)cc1 (stereo not drawn)	·	·	·	·	·	-5%
Cc1cc(NC(=O)c2ccc3c(c2)OCCO3)cc(-c2nc3ccccc3o2)c1O	0%	·	·	·	16%	-2%
O=C1NC(c2cccs2)Nc2ccccc21 (stereo not drawn)	?	?	·	-6%	-12%	-3%
